Compound activity (PubChem)
In the library only some 8.9% were active in any assay of this set; here they are far more common.
DRD3 agonist: agonists of human D3 dopamine receptor | max activation, % | AID 652048 | P35462 | D3R DiscoveRx beta-arrestin cells, luminescence, 90 min | actives 0.58% (n = 410,000); in the data active means max activation above about 30%
Target sequence (P35462 whole entry, looked up): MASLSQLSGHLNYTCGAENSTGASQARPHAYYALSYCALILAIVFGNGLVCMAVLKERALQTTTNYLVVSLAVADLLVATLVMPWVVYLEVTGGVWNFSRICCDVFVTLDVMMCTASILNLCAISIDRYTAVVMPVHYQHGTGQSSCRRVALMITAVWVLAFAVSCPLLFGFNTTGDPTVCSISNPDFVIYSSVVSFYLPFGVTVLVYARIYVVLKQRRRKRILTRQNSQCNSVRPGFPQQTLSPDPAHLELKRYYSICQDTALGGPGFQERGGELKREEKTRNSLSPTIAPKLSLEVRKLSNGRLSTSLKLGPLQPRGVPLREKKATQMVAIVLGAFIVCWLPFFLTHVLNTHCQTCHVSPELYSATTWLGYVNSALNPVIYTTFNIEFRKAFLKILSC
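Cells at 1500/well, incubated overnight, then treated with pinned compounds (dopamine as control) for 90 min at 37 degrees C. DiscoveRx reagent added for 30 - 60 minutes at room temperature; luminescence read.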
SW480 rerep: induces DNA re-replication in SW480 colon adenocarcinoma cells. SW480 DNA re-replication, Hoechst DNA content imaging, 48 h. actives 1.8% (n = 340,000). Potency, µM (titrated, usually from 46.1 µM), most hits filed as activators; further: nearly all actives have a fitted effect of over 55% in size
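Compounds, transferred as 23 nL by pin tool, were incubated with cells for 48 hr; DNA content per nucleus was then quantified by Hoechst staining and fluorescence plate imaging.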
KB-3-1 tox: KB-3-1 parental cell cytotoxicity. Potency, µM (titrated, usually from 46.1 µM), usual class: cytotoxic. KB-3-1 viability, CellTiter-Glo ATP luminescence, 72 h. actives 1.4% (n = 400,000). AID 1347075; further: nearly all actives have a fitted effect of over 60% in size
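Cytotoxicity in the drug-sensitive parental line KB-3-1 was scored as loss of CellTiter-Glo luminescence following 72 h incubation with compound. Values come from curve fitting of normalized concentration-response data.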
MCF10A rerep: DNA re-replication induction in MCF 10a cells; MCF 10A DNA re-replication, Hoechst nuclear intensity, 48 h; actives 2.9% (n = 350,000); Potency, µM (titrated, usually from 46.1 µM), hits mostly activators; further: nearly all actives have a fitted effect of over 50% in size
KB-V1 cytotox: KB-V1 MDR subline cytotoxicity; KB-V1 MDR cells viability, CellTiter-Glo, 72 h; Potency, µM (titrated, usually from 46.1 µM), usual class: cytotoxic; actives 3.4% (n = 400,000); AID 1347076; further: nearly all actives have a fitted effect of over 60% in size
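KB-V1 cells (P-gp-expressing MDR subline of KB-3-1) in phenol-red-free DMEM with 10% FBS were exposed to library compounds over a concentration series for 72 h at 37 degrees C. Viability read by CellTiter-Glo luminescence; concentration-effect curves fitted after normalization.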
DRD3 antagonist: D3 dopamine receptor (human) antagonism | P35462 | actives 2.5% (n = 360,000) | D3R cells, DiscoveRx beta-arrestin luminescence, antagonist mode; stronger effect = lower value | max response, negative = inhibition, %; in the data active means max response below about -50%; inconclusive means no clear call, values can overlap the other calls
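Cells plated overnight at 1500 cells/well, then exposed to library compounds with dopamine controls for 90 minutes at 37 degrees C. DiscoveRx reagent added for 30–60 minutes at room temperature; luminescence read, quantitative HTS format.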
Hits are given with their value; i = inactive; ? = inconclusive; nt = not tested or not shown; ! = not confirmed by another sample. Unless noted, the call rests on the fitted dose curve; in most records, active means well fitted curve in the direction sought with a large enough effect; inconclusive means small, poorly fitted or top-dose-only effect, or another doubt; inactive means no such curve, though single readings can be large; an effect the other way counts as inactive or inconclusive.

SMILES	DRD3 agonist	SW480 rerep	KB-3-1 tox	MCF10A rerep	KB-V1 cytotox	DRD3 antagonist
CCOc1ccc(NC(=O)CN(C)C(=O)c2ccc(N3CCCCC3)c([N+](=O)[O-])c2)cc1OCC	i	i	i	i	i	i
COc1ccc(C(=O)COc2ccccc2C(N)=O)cc1	i	i	i	i	i	i
C=CCNCCCCOc1ccc(C)cc1[N+](=O)[O-]	i	i	?	i	i	-82
COc1ccc(N2CCN(CCCNC(=O)Cn3c(-c4cccs4)cc4ccccc43)CC2)cc1	32	nt	i	nt	i	nt
CCCCN(C)c1nc2c(S(=O)(=O)c3ccc(CC)cc3)nnn2c2ccc(Cl)cc12	i	nt	i	nt	i	nt
Oc1ccc(/C=N/N2CCN(C3c4ccccc4-c4ccccc43)CC2)cc1	i	i	i	?	i	i
O=C(OCc1ccccc1)N1C=CC2CC1c1c(Cl)cccc12 (centres undefined)	i	i	i	23µM	i	i
C=CCNC(=O)CSc1nc2cc(C(=O)OCC)ccc2n1CC	i	i	i	i	i	i
CCc1ccc(OC(C)C(=O)N2CCC(c3nc4ccccc4s3)CC2)cc1 (centres undefined)	i	nt	?	nt	14.6µM	nt
Cc1cc(-c2c(C)[nH]n(-c3ccc(Cl)cc3)c2=O)n[nH]1	i	?	?	i	?	-60
Nc1cc(Nc2ccccc2)ccn1	i	i	i	i	i	i
O=C(Nc1ccc(Oc2ccccc2)cc1)C1CCCO1 (centres undefined)	i	?	i	7.3µM	i	-79
Cc1ccc(S(=O)(=O)c2nc(S(C)(=O)=O)sc2NCc2ccccc2)cc1	i	nt	i	nt	i	nt
Cc1ccc(-c2nc(CCN3C(=O)c4ccccc4C3=O)cs2)cc1	i	i	i	?	13µM	i
CCc1ccc(S(=O)(=O)NC(=S)NC2CCCCC2)cc1	i	i	i	i	i	-67.3
Cc1ccc2nc(SCC(=O)N3CCCc4ccccc43)nc(=O)n2c1	i	i	i	i	18µM	i
O=C(C1CCCCC1)N(Cc1cccnc1)c1nc2c(F)cccc2s1	i	nt	i	nt	i	nt
COc1ccc(NC(=O)C2(C)Cc3c(-c4cccc(C(N)=O)c4)ccnc3O2)cn1 (centres undefined)	i	nt	9.2µM	nt	i	i
CCCc1cc2c(c(NC(C)=O)n1)c(=O)oc1ccccc12	i	i	i	i	13µM	i
Cc1ccc(NC(=O)c2cc(S(=O)(=O)N3CCc4ccccc43)ccc2F)cc1Cl	i	nt	nt	nt	nt	nt
N=c1c(C(=O)NCc2ccco2)cc2c(=O)n3ccccc3nc2n1CCc1ccccc1	i	13µM	18µM	8.2µM	21µM	i
Cc1ccc2nc3c(cc(C#N)c(=O)n3-c3nnc(SCc4ccccc4)s3)c(=O)n2c1	i	nt	i	nt	i	nt
Cc1cc(C)cc(OC(=O)CS(=O)c2ccc(C(F)(F)F)cc2[N+](=O)[O-])c1 (centres undefined)	i	?	?	12µM	?	-73
CCN(CC)C(=O)Cn1c(=O)c2ccccc2n2c(=S)sc(-c3cccc(C)c3)c12	i	i	i	i	2.91µM	i
O=C(C=Cc1cccnc1)c1ccccc1	i	i	?	?	?	i
SMILES	DRD3 agonist	SW480 rerep	KB-3-1 tox	MCF10A rerep	KB-V1 cytotox	DRD3 antagonist
O=C1NC[C@H](Cc2ccccc2)N(C[C@@H]2CCCN2C[C@H](Cc2ccc(O)cc2)N2C[C@H](Cc3ccc(O)cc3)N(CCc3ccccc3)C(=O)C2=O)C1=O	i	nt	i	nt	i	i
CCS(=O)(=O)N1CCc2cc(C(=O)N3CCN(c4ccccc4)CC3)ccc21	i	nt	i	nt	i	nt
O=C(NCc1ccccc1Cl)c1ccc2c(c1)N(Cc1ccccc1)C(=O)CS2	i	nt	nt	nt	nt	nt
O=C(Nc1cccc(Cl)c1Cl)c1cc2nc(-c3ccc4c(c3)OCO4)cc(C(F)(F)F)n2n1	i	nt	?	nt	i	nt
O=C1N(c2ccccc2C(F)(F)F)O[C@@]1(c1ccccc1)C1CCCCC1	i	?	i	21µM	i	-57
O=c1cc(-c2ccccc2)[nH]n1-c1ccc([N+](=O)[O-])cc1	i	i	?	15µM	?	?
CN1CCN(C(=O)c2cc(=O)c3cc(Cl)cc(Cl)c3o2)CC1	i	i	i	i	i	i
O=[N+]([O-])C(/C=C(/Cl)[N+](=O)[O-])=C(N1CCCCC1)N1CCCCC1	i	15µM	i	i	i	i
O=C(Nc1cccc(C(F)(F)F)c1)c1cc2nc(-c3ccccc3)cc(C(F)(F)F)n2n1	i	nt	nt	nt	nt	nt
CCc1nc(-c2cc3ccc(C)cc3[nH]c2=O)no1	i	i	i	i	i	i
CCCc1nc2ccccc2c(=O)n1/N=C/c1ccccc1O	i	?	i	?	16µM	i
Nn1c(SCc2ccc([N+](=O)[O-])cc2)nc2ccccc2c1=O	i	i	i	i	i	i
COc1ccc(S(=O)(=O)N2CCC(C(=O)NCCc3ccccc3)CC2)cc1OC	i	i	i	i	i	i
Cc1ccsc1CCN1C(=O)N(c2ccccc2)C(=O)C1CC(=O)Nc1ccc(F)cc1 (centres undefined)	i	nt	23.1µM	nt	?	nt
COc1ccc(C(=O)/C=C/c2ccc(OC)c(CN3CCOCC3)c2)cc1	i	?	?	?	15µM	?
Nc1ccc(C(=O)Nc2nc3ccccc3s2)cc1	i	i	i	?	i	i
COc1ccc(C(C)=NNc2ccc([N+](=O)[O-])cc2S(=O)(=O)Nc2ccccc2C(=O)O)c(OC)c1	i	?	i	9.2µM	i	i
CCc1nnc(NC(=O)C2CCCN(c3nc(C)cc(C)n3)C2)s1 (centres undefined)	i	i	i	i	9.2µM	i
COc1cc(CNCc2ccccn2)ccc1OCc1cccc(Cl)c1	i	?	i	13µM	i	i
CC(=O)C1=C(c2ccc(Br)cc2)C(=O)c2ccccc2C1=O	i	8.2µM	?	7.31µM	7.31µM	-87.1
CCOC(=O)C[C@H]1c2ccccc2S(=O)(=O)N1Cc1ccc(Cl)cc1	i	i	?	i	16.4µM!	i
Cc1ccc(-c2c[n+](CC(=O)OCc3ccccc3)c3n2CCC3)cc1	i	9.2µM	i	?	i	i
CCN(CC)c1ccc(/C=N/Nc2nc3ccccc3[nH]2)cc1	i	21µM	i	9.2µM	i	?
COc1ccc(-c2cn3c(n2)sc2cc(C(=O)Nc4cccc(OC)c4)ccc23)cc1	i	nt	nt	nt	nt	nt
c1ccc2c(c1)ncn2-c1ncnc2sc3c(c12)CCCC3	i	i	i	i	i	i
